Screens from PubChem BioAssay.
FXIa mix inh: inhibitors of human coagulation factor XIa, pooled mixtures. inhibition, % at 5 µM. 0.19% of 62,000 active. P03951. purified FXIa, fluorogenic substrate;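 further: each value is inhibition by a whole ten-compound pool holding the compound; 0% = enzyme with no mixture and 100% = wells lacking enzyme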
Cathepsin G inh: cathepsin G (human) inhibition; purified enzyme, AMC-tetrapeptide fluorescence, pooled mixtures; 0.2% of 62,000 active; AID 581; inhibition, % at 5 µM (by protocol); P08311;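 active means inhibition above 20% in each of the two mixture wells holding the compound; inactive means inhibition of 20% or less in either well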;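 further: 0% = enzyme control without mixture and 100% = blank lacking enzyme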
Target sequence (P08311 21-244 limits assumed): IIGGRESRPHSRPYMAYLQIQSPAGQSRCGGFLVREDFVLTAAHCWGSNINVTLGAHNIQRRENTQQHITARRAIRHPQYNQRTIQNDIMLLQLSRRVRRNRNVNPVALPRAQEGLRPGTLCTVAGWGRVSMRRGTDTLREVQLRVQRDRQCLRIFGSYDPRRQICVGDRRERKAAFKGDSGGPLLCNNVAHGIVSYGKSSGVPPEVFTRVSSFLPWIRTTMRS
FXIIa mix inh: inhibitors of human coagulation factor XIIa, pooled mixtures; purified FXIIa, fluorogenic substrate; inhibition, % at 5 µM; 0.2% of 62,000 active; AID 684;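 further: 0% = enzyme without compound and 100% = no enzyme blank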
PLAP act: activators of human placental alkaline phosphatase. 1.2% of 96,000 active. purified PLAP enzyme, luminescent substrate read-out; stronger effect = higher value. AID 696. activation fold at 20 µM; in the data active means activation fold above about 2
C1s block: blocks human complement C1s protease activity | P09871 | purified C1s, fluorogenic AMC substrate, pooled mixtures | mean inhibition % of two 10-compound mixtures (stronger effect = higher value), % at 5 µM (by protocol) | 0.16% of 62,000 active | AID 538;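 active means inhibition above 20% in each of the two 10-compound mixture wells holding the compound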;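 further: 0% = enzyme wells lacking compound mixture and 100% = no-enzyme blank wells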
HePTP inh: blocks human HePTP tyrosine phosphatase; inhibition, % at 20 µM; 0.64% of 110,000 active; AID 521; recombinant HePTP phosphatase activity, OD absorbance; in the data active means inhibition above about 50%;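 further: plate controls were vehicle for no effect and reference inhibitor for full effect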
Target sequence (P35236 whole entry, looked up): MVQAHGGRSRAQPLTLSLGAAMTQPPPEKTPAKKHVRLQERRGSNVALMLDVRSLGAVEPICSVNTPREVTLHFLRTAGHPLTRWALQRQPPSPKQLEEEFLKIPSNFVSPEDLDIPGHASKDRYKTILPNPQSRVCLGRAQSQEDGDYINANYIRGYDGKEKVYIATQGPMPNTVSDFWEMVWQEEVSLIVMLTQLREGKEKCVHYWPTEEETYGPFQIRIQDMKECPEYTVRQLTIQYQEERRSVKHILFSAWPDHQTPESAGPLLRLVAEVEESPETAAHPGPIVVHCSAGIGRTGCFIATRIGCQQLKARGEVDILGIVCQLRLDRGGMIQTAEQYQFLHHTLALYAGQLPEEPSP
An asterisk follows results filed as active; · = no result given. Most compounds without a hit are left out; they make up all but 1.4% or so of the library. Unless noted, no stated cut-off is given here; in the data, active means inhibition above about 20% (passing the limit was not always enough); inactive means the rest.

SMILES	FXIa mix inh	Cathepsin G inh	FXIIa mix inh	PLAP act	C1s block	HePTP inh
O=C(COC(=O)C12CC3CC(CC(C3)C1)C2)N1CCN(S(=O)(=O)c2ccccc2)CC1	37*	45	2	0.9	-3	10
O=c1cc2c(nn1Cc1ccc(Cl)cc1)-c1ccccc1CC2	·	·	·	2*	·	·
Cc1occc1C(=O)NNC(=S)Nc1cccc([N+](=O)[O-])c1	·	·	·	2*	·	·
O=C(Nc1nc2ccccc2n1CCN1CCCCC1)C1CCCCC1	·	·	·	1.6	·	·
CC(C)CCNC(=O)c1ccc(Cl)cc1Cl	·	·	·	·	·	2
O=C(Nc1cccc2ccccc12)c1ccc(-c2cccc([N+](=O)[O-])c2)o1	·	·	·	·	·	-7
N=c1oc2ccccc2cc1-c1nc2ccccc2c(=O)[nH]1	4	-4	35*	1.5	-12	11
O=C(CSc1nc2ccccc2[nH]1)NCCCn1ccnc1	8	-1	-16	2*	-14	4
O=C(NCCCn1ccnc1)c1cn(-c2ccccc2)nc1-c1ccc(F)cc1	2	12	3	2.3*	11	2
Cc1cccc(-n2c(Cc3cc(=O)[nH]c(=O)[nH]3)nnc2SCC(=O)N2CCCCC2)c1	21*	0	11	1.4	-5	5
O=C(CN1CCOCC1)Nc1nc(-c2ccc3c(c2)CCN3S(=O)(=O)c2ccccc2)cs1	7	-2	-11	2*	2	-19
Cc1[nH]c(=O)[nH]c(=O)c1CSc1nnc([C@@H](NC(=O)OC(C)(C)C)C(C)C)o1	2	10	-19	1.4	3	1
CC1(C)C(=O)N(Cc2ccccc2)c2ccccc2N1C(=O)c1ccc([N+](=O)[O-])cc1	·	·	·	·	·	74*
Cc1ccc(CNC(=O)C2CCCN(S(=O)(=O)c3c(C)n[nH]c3C)C2)cc1 (centres undefined)	·	·	·	2.3*	·	·
CSCCC1NC(=S)N(c2ccccc2)C1=O (centres undefined)	·	·	·	·	·	-7
COC(=O)Cc1[nH]nc2c1C(C1C=CCCC1)C(C#N)=C(N)O2 (centres undefined)	1	9	4	2*	-3	5
O=C1N=c2ccccc2=C1c1sc(=S)[nH]c1O	·	·	·	·	·	70*
COc1ccccc1NC1C=CC(=O)C1Nc1ccccc1OC (centres undefined)	·	·	·	·	·	8
CC(=O)Nc1ccc(S(=O)(=O)NNC(=O)c2ccc(-c3ccccc3)cc2)cc1	·	·	·	·	·	4
Cc1cc(NC(=O)c2noc3c2CCc2ccccc2-3)no1	42*	95*	10	1	-13	9
Cc1ccccc1C(=O)NNC(=O)Cc1cccc2ccccc12	·	·	·	2*	·	·
Cc1nnc(C)n1/N=C/c1ccc(Cl)cc1	·	·	·	·	·	8
Cc1cc(C)cc(CC2CC(=O)N(c3cc(C)on3)C2=O)c1 (centres undefined)	·	·	·	·	·	0
Cc1cc(C)c(O)c(-c2cc(C(=O)NCc3ccccc3)[nH]n2)c1	·	·	·	1.1	·	·
CCOC(=O)c1c(-c2ccc(C)o2)csc1NC(=O)CSc1nncs1	3	9	8	1.9	12	6
SMILES	FXIa mix inh	Cathepsin G inh	FXIIa mix inh	PLAP act	C1s block	HePTP inh
Cn1c(C(O)c2ccc3c(c2)OCO3)nc2ccccc21 (centres undefined)	5	9	-19	1.4	21	7
COc1nsnc1NS(=O)(=O)c1ccc(NC(=S)NC(=O)c2sc3cc(F)ccc3c2Cl)cc1	·	·	·	·	·	102*
O=C(Nc1ccc2[nH]c(=O)[nH]c2c1)c1cccnc1	·	·	·	·	·	-3
CCc1nc(SCC(=O)Nc2ccccc2C(=O)OC)n[nH]1	1	12	0	2*	2	1
COc1ccc(-c2cc(C(=O)NCc3ccc(C)cc3)c3ccccc3n2)cc1	·	·	·	·	·	5
COc1ccc(C=NCCC23CC4CC(CC(C4)C2)C3)c(OC)c1	·	·	·	·	·	4
Cc1nc2sccn2c1C(=O)NN=C1CCCCC1	·	·	·	·	·	-4
O=C(Cc1ccccc1)Nc1ccc(OC(F)(F)F)cc1	·	·	·	·	·	0
CC(=O)NNc1nc2ccccc2s1	·	·	·	2.1*	·	7
O=[N+]([O-])c1cccc(CN2CCN(S(=O)(=O)c3ccccc3)CC2)c1	·	·	·	·	·	-7
CCOC(=O)Cc1csc(NC(=O)CN2C(=O)c3ccccc3S2(=O)=O)n1	8	6	0	2.3*	12	3
O=C(COc1ccccc1)NCCCn1ccnc1	·	·	·	·	·	15
COc1ccc(NC(=S)NNC(=O)C(C)n2nc(C)c([N+](=O)[O-])c2C)cc1 (centres undefined)	·	·	·	2.3*	·	·
Brc1ccc(OCc2nc(-c3ccccn3)no2)cc1	·	·	·	·	·	-1
Cc1ccc(C(=O)NC(NC(=S)Nc2ccccc2)C(Cl)(Cl)Cl)cc1 (centres undefined)	·	·	·	·	·	4
COc1cc(C(=O)Nc2cc(-c3nc4ccccc4s3)ccc2C)cc(OC)c1OC	·	·	·	·	·	-8
CN(C(=O)CSc1nc2ccccc2n1CCc1ccccc1)C1CCS(=O)(=O)C1 (centres undefined)	2	10	-2	2.3*	17	4
CCN1CCN(Cc2c(O)ccc3ccccc23)CC1	·	·	·	·	·	-18
COc1ccc2[nH]c(=O)c(CN(Cc3cccs3)Cc3nnnn3C(C)(C)C)cc2c1	22*	22	6	1.3	13	-8
O=C(NCCCn1ccnc1)C(O)(c1ccccc1)c1ccccc1	·	·	·	·	·	56*
C/C(=N\N=C1\NC(=O)C(CC(=O)NCc2ccccc2)S1)c1ccco1 (centres undefined)	·	·	·	·	·	6
CCCCNc1nc2ccccc2[nH]1	·	·	·	2.7*	·	·
O=C(NCCCn1ccnc1)c1noc2c1CCc1ccccc1-2	19	95*	5	1	17	9
COc1cccc(C(=O)/C=C/Nc2cc(C)ccc2O)c1	8	2	1	2.9*	3	6
O=C(Nc1cc(Oc2ccccc2)cc([N+](=O)[O-])c1)c1ccco1	·	·	·	·	·	-18
SMILES	FXIa mix inh	Cathepsin G inh	FXIIa mix inh	PLAP act	C1s block	HePTP inh
CCOC(=O)c1[nH]c(=O)[nH]c1CSCCO	-9	-5	6	0.9	-14	0
COc1cc(Cl)c(S(=O)(=O)NCc2ccccn2)cc1Cl	·	·	·	2.3*	·	·
C=CCN1C(=O)/C(=C\c2ccc(OC)cc2)SC1=Nc1ccccc1	·	·	·	·	·	-2
CCOc1ccc(NC(=O)COc2ccc(Br)cc2)cc1	·	·	·	·	·	-7
CC1CN(C)C(c2ccccc2)CC1=O (centres undefined)	·	·	·	·	·	-5
O=C(O)c1ccc(/C=N/c2ncn[nH]2)cc1	·	·	·	·	·	100*
N#Cc1c(N2CCOCC2)nc(N2CCCCC2)c2c1CCN(C1CCCCC1)C2	8	10	2	2*	9	0
O=[N+]([O-])c1cccc(CN2CCN(S(=O)(=O)c3ccc(Cl)cc3)CC2)c1	·	·	·	·	·	102*
Cc1cc(C(=O)NNC(=S)NCC2CCCO2)cs1 (centres undefined)	·	·	·	2.2*	·	·
Cc1ccc2nc(SCC(=O)NC(=O)NCc3ccco3)[nH]c2c1	-2	-9	3	2*	-4	-6
N=c1oc2ccc([N+](=O)[O-])cc2cc1-c1nc2ccccc2[nH]1	·	·	·	·	·	6
Cc1ccc(S(=O)(=O)Nc2ccccc2C=Nc2c(C)n(C)n(-c3ccccc3)c2=O)cc1	·	·	·	·	·	-13
COc1ccc(C(=O)Nc2nc(C)c(C(C)=O)s2)cc1	·	·	·	·	·	-1
Cc1sc(NC(=O)c2ccc(Cl)cc2)c(C(=O)OC(C)C)c1C	·	·	·	·	·	-14
O=C1NN(c2ccccc2)C(=O)/C1=C/c1cccn1-c1ccc([N+](=O)[O-])cc1	·	·	·	·	·	103*
